In the library only some 3.5% were active in any assay of this set; here they are far more common.
FBW7 activator: human FBW7 E3 ligase activation, primary screen; AlphaScreen FBW7–phospho-cyclin E peptide binding, activator screen; normalized activity (activation), % at 26.1 µM; actives 0.13% (n = 650,000); AID 1259310; in the data active = normalized activity above about 1.9%;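 also: purified mutant Fbw7 with reduced substrate affinity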
MITF primary: inhibitors of human MITF; O75030; AlphaScreen MITF homodimerization, bead proximity signal; inhibition, % at 2.6 µM; actives 0.91% (n = 650,000); AID 1259374; in the data active = inhibition above about 50%;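 also: 0% = vehicle wells with protein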
TEAD-YAP block: TEAD-YAP interaction inhibition. HEK-TIYL cells, TEAD-Gal4/YAP UAS-luciferase luminescence. actives 1.4% (n = 640,000). inhibition, % at 9.12 µM; in the data active = inhibition above about 32%;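 also: 0% = median of test compound wells and 100% = reference inhibitor wells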
GPR151 activ: activators of human GPR151. PathHunter beta-arrestin GPR151 cells, luminescence. activation, % at 11.2 µM. actives 1% (n = 650,000). AID 1508602; in the data active = activation above about 4.9%;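 also: 0% = median of compound wells and 100% = cells with positive control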
Target sequence (Q8TDV0 whole entry, looked up): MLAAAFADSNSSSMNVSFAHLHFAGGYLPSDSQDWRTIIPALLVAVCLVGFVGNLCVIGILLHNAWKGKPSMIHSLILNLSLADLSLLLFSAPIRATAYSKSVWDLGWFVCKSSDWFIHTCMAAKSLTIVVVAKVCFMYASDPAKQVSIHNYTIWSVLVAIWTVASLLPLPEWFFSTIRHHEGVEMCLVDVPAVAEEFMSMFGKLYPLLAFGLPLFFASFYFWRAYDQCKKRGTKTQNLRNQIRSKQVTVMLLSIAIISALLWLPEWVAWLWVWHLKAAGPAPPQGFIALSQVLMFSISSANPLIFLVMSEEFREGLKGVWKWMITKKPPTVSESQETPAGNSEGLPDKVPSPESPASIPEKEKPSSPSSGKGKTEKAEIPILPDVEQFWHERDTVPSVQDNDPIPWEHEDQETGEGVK
MITF confirm: confirmation of human MITF inhibitors | shares compounds with MITF primary | AlphaScreen MITF homodimerization, biotin/His-MITF beads | inhibition, % at 2.6 µM | actives 16% (n = 4,700);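 active = inhibition above a cutoff derived from the DMSO control wells, cut at about 28% in these data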;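 also: 0% = MITF dimer wells with DMSO only; inhibitors lower the bead chemiluminescence by keeping MITF from dimerizing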
AS interf DR: optically interferes with AlphaScreen signal in dose response | shares compounds with MITF primary | AlphaScreen optical interference counterscreen, cell-free | IC50, µM | actives 6% (n = 480); call rule not given here
AS interf ctr: AlphaScreen optical interference, counter-screen; shares compounds with MITF primary; LysRS AlphaScreen counterscreen, signal interference, triplicate; inhibition, % at 2.6 µM; actives 7.6% (n = 4,700);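 active = inhibition above a cutoff derived from the DMSO control wells, cut at about 30% in these data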
Numbers without * were called inactive; nt = no result given; ! = a repeat was not active.

SMILES | FBW7 activator | MITF primary | TEAD-YAP block | GPR151 activ | MITF confirm | AS interf ctr | others
O=C(Nc1cccnc1)Nc1cccc(F)c1 | 0 | 8 | -7 | -1 | nt | nt
CC1CN(Cc2ccc(F)cc2F)CC(C)O1 (stereo not given) | 0 | 65* | -3 | 0 | 0 | 9
Cc1ccc(OCCN2CCNCC2)c(C)c1 | 0 | 44 | -6 | 0 | nt | nt
COc1ccc(CN2CCCC(C(=O)N3CCCCCC3)C2)cc1OC (stereo not given) | 0 | 60* | 0 | 0 | -13 | -7
COc1ccc(NC(=O)NC23CC4CC(CC(C4)C2)C3)c(C)c1 | 0 | -1 | 12 | 1 | nt | nt
Cc1ccc(OC(=O)c2cccc(S(=O)(=O)N3CCOCC3)c2)cc1C | 0 | 3 | 13 | 0 | nt | nt
COc1ccc2c(c1)CC(c1nc3ccc(-c4cncnc4)cc3o1)CO2 (stereo not given) | 0 | 5 | 0 | 2 | nt | nt
CCOC(=O)c1sc(NC(=O)c2ccc(S(=O)(=O)N(CC(C)C)CC(C)C)cc2)nc1C | 0 | -12 | -15 | -1 | nt | nt
CN1CCN(CCNC(=O)c2cccc(CN(C(=O)c3nc4ccc(-c5cn[nH]c5)cc4s3)C3CC3)c2)CC1 | 2 | 78* | 50* | 0 | 72* | -14 | AS interf DR=>6.5
Cc1cc(OCC(=O)Nc2ccc([N+](=O)[O-])cc2)ccc1Cl | 0 | -4 | 3 | 2 | nt | nt
O=c1oc2ccccc2c(O)c1Cc1cc(Cl)c2cccnc2c1O | 0 | 16 | 1 | 1 | nt | nt
O=C(CSc1ccc(F)cc1)N1CC(c2nc3ccccc3[nH]2)C1 | 0 | 60* | 5 | 0 | 6 | 14
COc1cccc(C(=O)N2CCC(N3CC(C)CC(C)C3)CC2)c1 (stereo not given) | 0 | 61* | 1 | 1 | 1 | 3
O=c1[nH]c2ccccc2n1CN1CCOCC1 | 0 | 90* | -3 | 2 | 5 | 11
CCOc1ccc(NC(=O)CCS(=O)(=O)c2ccccc2)cc1 | 0 | 6 | -64 | 0 | nt | nt
O=C(O)c1nsnc1C(O)C(O)C(=O)O (stereo not given) | 0 | 68* | -1 | -1 | -7 | 1
CCOc1ccccc1/C=N\NC(=O)c1ccco1 | 0 | 70* | -42 | 0 | 2 | 9
O=[N+]([O-])c1ccc(S(=O)(=O)N2CCN(Cc3ccccc3Cl)CC2)cc1 | 0 | 62* | -3 | 2 | 15 | 15
Cn1c(/N=C/c2ccc(O)cc2)nc2ccccc21 | 0 | -11 | 0 | 4 | nt | nt
CC(Oc1ccc2c(c1)OCO2)C(=O)NNC(=S)NCC1CCCO1 (stereo not given) | 0 | -8 | -1 | 2 | nt | nt
CC(=O)n1c2c(c3ccccc31)OC(N)=C(C#N)C2c1cccc([N+](=O)[O-])c1 (stereo not given) | 0 | 58* | 9 | 0 | 7 | 14
CN1CCN(CC(=O)Nc2c3c(nc4ccccc24)N(C)CC3)CC1 | 0 | 79* | 7 | 0 | -8 | -3
O=C1c2cccnc2C(=O)N1c1ccc(N2C(=O)c3cccnc3C2=O)c(Cl)c1 | -1 | 70* | -2 | -1 | 19 | 31*
N[C@@H](C(=O)N[C@@H]1C(=O)N2C(C(=O)O)=C(CSC3CNNN3)CS[C@H]12)c1ccc(O)cc1 (stereo partly drawn) (tested in a mixture with another compound) | 0 | 63* | -1 | 2 | 72* | 29 | AS interf DR=0.67*
COc1ccc(C(/C=C2\N(C)c3ccccc3C2(C)C)C[N+](=O)[O-])cc1 (stereo not given) | 0 | 11 | 16 | 1 | nt | nt
SMILES | FBW7 activator | MITF primary | TEAD-YAP block | GPR151 activ | MITF confirm | AS interf ctr | others
CCOc1ccc(/C=C2/C(=O)NC(=O)N(Cc3ccc(F)cc3)C2=O)cc1 | -1 | -17 | -4 | -1 | nt | nt
CC(C)(C(N)=O)/[N+]([O-])=C\c1ccccc1 | 0 | -3 | 9 | 1 | nt | nt
CN(CCc1ccccn1)Cc1c[nH]c2ccccc12 | 0 | 74* | -6 | -2 | 6 | 5
Cc1nc(SCC(=O)Nc2cccc(C(F)(F)F)c2)c2c3c(sc2n1)CCC3 | 0 | 74* | -9 | -1 | 5 | 13
C/C(CC(=O)Nc1cccc(I)c1)=N\NC(=O)c1cccc(O)c1 | 0 | 0 | 12 | -1 | nt | nt
CN(c1ncnc(N)c1[N+](=O)[O-])C1CCS(=O)(=O)C1 (stereo not given) | 0 | 10 | 22 | -1 | nt | nt
COc1ccc(CNC(=O)c2c(O)c3c([nH]c2=O)CCCC3)cc1 | 1 | 51* | -4 | -1 | 7 | 15
Cc1c(C)c2ccc(O)c(O)c2oc1=O | 0 | 1 | 4 | 1 | nt | nt
COc1ccc(OC)c(/C=C/C(=O)NCCN2CCC(N(C)C3CCCCC3C)CC2)c1 (stereo not given) | 0 | 52* | 2 | -1 | -1 | 14
COc1ccc(Cc2noc(-c3ccc(OC)c(OC)c3)n2)cc1OC | 0 | 4 | 2 | -1 | nt | nt
CN(C)c1ccc(O)c2c1C[C@H]1C[C@H]3[C@H](N(C)C)C(=O)C(C(N)=O)=C(O)[C@@]3(O)C(=O)C1=C2O | 0 | 73*! | 0 | 1 | 64* | -15 | AS interf DR=>6.5
Cc1n[nH]c(=O)nc1NNc1ccc(C(=O)O)cc1 | 0 | 56* | -1 | -2 | 32* | 10 | AS interf DR=>6.5
Cc1nonc1CN(C)C(=O)C1CC12CCN(C(=O)c1ccc(N3CCCC3)cc1)CC2 (stereo not given) | 0 | 3 | 6 | 2 | nt | nt
CCOC(=O)C1=C(N)n2c(s/c(=C\c3cccc(Br)c3)c2=O)=C(C(=O)OCC)C1c1cccc(Br)c1 (stereo not given) | 0 | -7 | -2 | 0 | nt | nt
CC(=O)c1cccc(-c2cnn3c(NCc4ccco4)ccnc23)c1 | 0 | 20 | -44 | 1 | nt | nt
COc1ccc(-c2cc(C(=O)N/N=C(\C)c3ccc(Cl)cc3)[nH]n2)cc1 | 0 | 0 | 20 | 0 | nt | nt
COc1cc(C(=O)N2CCN(Cc3ccccc3C)CC2)cc(OC)c1OC | 0 | 60* | 1 | -1 | 38* | 11 | AS interf DR=>5.6
C=CCCC(=O)NCc1cc(NS(=O)(=O)c2ccccc2Cl)cc(C(=O)OC)c1 | 1 | 1 | 3 | 0 | nt | nt
CCOC(=O)CNC(=O)c1ccc(Br)o1 | 0 | 14 | 9 | -1 | nt | nt
CCOc1ccccc1/C=N\NC(=O)c1cccnc1 | 0 | 14 | 6 | 0 | nt | nt
CN1CCN(c2cc(-c3ccccc3)nc(-c3ccccn3)n2)CC1 | 0 | -5 | 2 | 0 | nt | nt
Cc1cc(N=Cc2ccc([N+](=O)[O-])o2)ccc1S(=O)(=O)O | 0 | 58* | 2 | 0 | 47* | -12 | AS interf DR=>6.5
CC(Sc1nc2ccccc2o1)C(=O)O (stereo not given) | 2 | 64* | -25 | -2 | 3 | 10
